This is a sample that favours compounds with a hit; in the whole collection about 10% have one here.
JMJD2A Tudor: JMJD2A Tudor domain (human) inhibition. O75164. AlphaScreen JMJD2A-Tudor / H3K4me3 peptide binding. 390,000 tested, 4.4% active. Potency, µM (series often up to 114 µM), usual class: inhibitors; further: nearly all actives have a fitted effect of over 50% in size
HP1b binding inh: blocks HP1-beta chromodomain binding to methylated histone tails. Potency, µM (series often up to 114 µM), actives largely listed as inhibitors. AlphaScreen HP1-beta / biotin-H3K9me3 peptide binding. P83916. 390,000 tested, 0.56% active; further: nearly all actives have a fitted effect of over 70% in size
Target sequence (P83916 whole entry, looked up): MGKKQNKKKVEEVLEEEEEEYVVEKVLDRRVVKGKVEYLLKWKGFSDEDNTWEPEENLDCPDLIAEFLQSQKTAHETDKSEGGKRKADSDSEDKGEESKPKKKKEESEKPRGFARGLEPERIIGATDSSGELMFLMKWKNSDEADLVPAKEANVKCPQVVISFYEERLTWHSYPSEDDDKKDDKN
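HP1-beta protein (50 nM final) preincubated 30 min at room temperature with biotinylated H3(1-18)K9me3 peptide (50 nM) in PBS pH 7.4, 0.01% Tween-20, then compound added for 30 min. AlphaScreen streptavidin donor/nickel chelate acceptor beads (10 ug/mL final), 30 min dark, luminescence read.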
G9a inh: inhibitors of human histone lysine methyltransferase G9a | Q96KQ7 | G9a H3K9 monomethylation, AlphaScreen, 2 h | Potency, µM (doses to about 102 µM), actives largely listed as inhibitors | 350,000 tested, 8.8% active; further: nearly all actives have a fitted effect of over 75% in size
Target sequence (Q96KQ7 913-1193 limits assumed): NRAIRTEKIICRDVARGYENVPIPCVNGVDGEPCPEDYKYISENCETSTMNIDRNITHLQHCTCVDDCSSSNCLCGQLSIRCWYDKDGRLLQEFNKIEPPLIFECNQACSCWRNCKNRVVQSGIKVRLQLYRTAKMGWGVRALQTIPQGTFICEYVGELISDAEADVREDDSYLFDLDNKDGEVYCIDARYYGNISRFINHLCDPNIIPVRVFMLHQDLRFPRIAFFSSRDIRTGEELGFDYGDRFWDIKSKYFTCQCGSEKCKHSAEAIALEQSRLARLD
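Compounds were preincubated with 20 nM G9a for 15 min, after which biotinylated H3K9 peptide (500 nM) and SAM (20 uM) started a 2 h room-temperature reaction. Monomethylated product was quantified by antibody-based AlphaScreen chemiluminescence.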
GLS inh: inhibitors of human glutaminase (GLS). GLS enzymatic activity, qHTS titration. Potency, µM (series often up to 45.5 µM), most hits filed as inhibitors. 410,000 tested, 0.21% active. AID 624170. O94925
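hKGA; 45 mM KH2PO4 pH 8.2 + 0.02% Tween-20; cpd via pin tool; 1 mM Gln soln; GluOx/HRP/Amplex Red; RT 30 min; fluor. t0 & final.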
BAZ2B inh: BAZ2B (human) inhibition; AlphaScreen BAZ2B-H3K14Ac peptide displacement; Potency, µM (highest dose often 114 µM), actives largely listed as inhibitors; 360,000 tested, 4.4% active; AID 504333; further: nearly all actives have a fitted effect of over 60% in size
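Inhibition is scored as reduced AlphaScreen emission. The BAZ2B/b-H3(5-23)K14Ac complex (50 nM each) in PBS pH 7.4, 0.01% Tween-20 meets compound (up to 110 uM) for 30 min at RT before bead addition.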
Large screens that a line does not name were inactive; ! = a repeat was not active. The call rests on the fitted dose curve; in most records, active means well fitted curve in the direction sought with a large enough effect; inconclusive means small, poorly fitted or top-dose-only effect, or another doubt; inactive means no such curve, though single readings can be large; an effect the other way counts as inactive or inconclusive.

Cn1c(Cc2ccccc2)n[nH]c1=S	JMJD2A Tudor 28µM, G9a inh 10µM
Cc1c(CC(=O)NCC(=O)O)c(=O)oc2cc3occ(-c4ccccc4)c3cc12	GLS inh 4µM
Cc1ccc(S(=O)(=O)N2CCCC(C(=O)NCc3ccc4c(c3)OCO4)C2)cc1 (stereo unspecified)	none
Cc1[nH]c(=O)[nH]c(=O)c1S(=O)(=O)N1CCN(c2ccccc2)CC1	none
COc1cc(C=O)ccc1OCC(=O)N1CCOCC1	none
COc1ccc(/C(C)=N/NC(=O)c2cccc(S(=O)(=O)N3CCCC3)c2)c(O)c1	JMJD2A Tudor inconclusive, BAZ2B inh 2.8µM
CCOP(=O)(OCC)C(C#N)=C1SCN(c2ccc(Cl)cc2)CS1	JMJD2A Tudor 79.4µM, G9a inh inconclusive
COc1ccc(C(OCC(O)CNCCc2ccc(S(N)(=O)=O)cc2)c2ccc(OC)cc2)cc1 (stereo unspecified)	none
COc1ccc(C(c2c(O)nc(SC)n(C)c2=O)c2c(O)nc(SC)n(C)c2=O)cc1O	G9a inh 16µM
CCN(CC)CCN(C(=O)CCS(=O)(=O)c1ccccc1)c1nc2cc(C)cc(C)c2s1	G9a inh 35µM
COc1ccc(COC(=O)C2CCN(S(=O)(=O)c3ccc(F)cc3)CC2)cc1	none
COc1cc(C(=O)OCC(=O)N(C)c2ccccc2)cc(OC)c1OC	none
Cc1cc(S(=O)(=O)N2CCN(c3ccccc3F)CC2)ccc1-n1cnnn1	G9a inh 50µM, BAZ2B inh inconclusive
Cc1ccc(/C=C/C(=O)Nc2nccs2)o1	G9a inh inconclusive
O=C(O)c1cc(-c2ccccc2)nn1CC1CC(c2cccc([N+](=O)[O-])c2)=NO1 (stereo unspecified)	none (no result: G9a inh, BAZ2B inh)
Cc1nccc2oc(=O)c(NC(=O)c3ccc(Cl)cc3)cc12	none
CC(=O)N1CC[n+]2c(-c3ccc(Cl)cc3Cl)csc21	G9a inh 13µM, BAZ2B inh inconclusive
COc1ccc(-c2cc(C(=O)NN)n(-c3ccccc3)n2)cc1	none
Cc1cc(Cl)ccc1OCC(=O)N1C(C)CCCC1C (stereo unspecified)	none
O=C1CN(C(=O)CNCc2ccccc2)c2ccccc2N1	JMJD2A Tudor 3.5µM, HP1b binding inh inconclusive, G9a inh 35µM, BAZ2B inh 50µM
Cc1ccsc1S(=O)(=O)N1CCCC(CCC(=O)NCc2ccccc2F)C1 (stereo unspecified)	G9a inh 79µM
O=C(c1ccco1)N1CCN(Cc2ccc(F)cc2)CC1	JMJD2A Tudor 20µM, HP1b binding inh inconclusive, G9a inh 11.2µM, BAZ2B inh 79.4µM
CN(C)c1ccc(NC(=O)Cn2c(SCc3ccc(F)cc3)nc3ccncc32)cc1	JMJD2A Tudor inconclusive, G9a inh 6.3µM, BAZ2B inh inconclusive
Cc1ccc(C(=O)c2c3ccc(N)cc3nn2CCC(N)=O)cc1	JMJD2A Tudor inconclusive, G9a inh 45µM, BAZ2B inh inconclusive
Cc1cc(NS(=O)(=O)c2ccc(NC(=S)NC(=O)c3ccc(F)cc3)cc2)no1	none
Cc1ccc(N=Nc2ccc(O)c3ncccc23)cc1	JMJD2A Tudor inconclusive, HP1b binding inh inconclusive, G9a inh inconclusive, BAZ2B inh inconclusive
COc1cc2c(cc1N/C=C(\C#N)c1nc(-c3ccccc3)cs1)oc1ccccc12	none
CCCCCCCCCCCCCCCCCCNc1ccn(C2OC(COP(=O)(O)OCC3OC(n4cc(F)c(=O)[nH]c4=O)CC3O)C(O)C2O)c(=O)n1 (stereo unspecified)	JMJD2A Tudor 56.2µM (no result: G9a inh, BAZ2B inh)
O=C(/C=C/c1ccc(O)c(O)c1)c1ccc(S(=O)(=O)N2CCCCCC2)cc1	JMJD2A Tudor inconclusive, HP1b binding inh 40µM, G9a inh 5µM, BAZ2B inh 35µM
CSC1=C(C#N)C(c2ccc(Cl)cc2)C2=C(CC(C)(C)CC2=O)N1 (stereo unspecified)	G9a inh inconclusive
COc1ccc(NC(C)=O)cc1NC(C)C(=O)Nc1ccc(F)cc1 (stereo unspecified)	none
CC12CCC3C(CCC4N(CCO)CCC34C)C1CCC2O (stereo unspecified)	none
O=C(NCCS(=O)(=O)N1CCN(c2ccccc2F)CC1)c1ccc(F)c(F)c1	none

Screening data as filed in PubChem.
